SMILES strings stand for the structures. The panel holds about 79,000 compounds, 15% with a hit somewhere; the sample as a whole holds those more often. Values without a mark were called inactive. Active and inactive are the calls of the source. Cut-off read from the data, not from the text of the source: active = growth inhibition above about 70%; inactive = the rest.

The nature of one experiment: NCI Yeast Anticancer Drug Screen. Data for the bub3 strain (AID 167). Conditions: S. cerevisiae bub3 mutant strain, at 50.0 µM, stronger effect = higher value. Summed up: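 In this screen, a yeast mutant lacking normal mitotic checkpoint function is challenged with compound. Relative growth versus vehicle gives the inhibition value.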
Regarding `CCc1nc(N)nc(N)c1-c1ccc(NCCN)c(N)c1`, the growth inhibition is 12.2%.

Regarding `Cc1cc[n+](C2=C([O-])C3=C(C(=O)C2=O)C2c4ccccc4C3c3ccccc32)c(C)c1`, the growth inhibition was 90.2% (active).

Regarding `CC(=O)Oc1ccc2c(c1)Cc1cc([N+](=O)[O-])ccc1-2`, the growth inhibition was 32.7%.

In the case of `O=C(CBr)c1c2c(cc3c1CCCC3)CCCC2`, the growth inhibition was 33%.

In the case of `CCCCc1c(C#N)c(=O)n2c(N)c(C#N)cnc2c1SC`, the growth inhibition was 12.7%.

In the case of `CC(Cc1ccccc1)Nc1ccccc1` (stereo not given), the growth inhibition is -12.5%.

Turning to `COc1c(-c2cccs2)oc2c(CC(=O)O)cccc2c1=O`, the growth inhibition was 17.7%.

For `CCN(CC)CCNc1ccc2ncn3c4ccccc4c(=O)c1c23`, the growth inhibition was 29.1%.

Regarding `O=C(SCSC(=O)c1ccccc1)c1ccccc1`, the growth inhibition is 32.8%.

Turning to `CCNc1ccc(N=Nc2ccc(-c3ccc(N=Nc4ccc(NCC)c5ccccc45)c(OC)c3)cc2OC)c2ccccc12`, the growth inhibition is 26.9%.

For the compound `COc1cc(C(C)O)c[n+](CCc2c[nH]c3ccccc23)c1` (stereo not given), the growth inhibition was -28%.

Consider `N/N=C1/C(=O)N(c2ccc(S(N)(=O)=O)cc2)C(=O)C1C(=O)Nc1ccc(S(N)(=O)=O)cc1` (stereo not given), for which the growth inhibition is 0.25%.

As to `Cc1nc2cc(Nc3ccccc3C(=O)O)ccc2s1`, the growth inhibition was -22.2%.

For `N#CCCCCCCl`, the growth inhibition was -15.6%.

`CCCCCCCC[N+](C)(C)CC#CC[N+](C)(C)CCCCCCCC`: the growth inhibition was 11.1%.

With `CCOC(=O)Cc1nnc2n(-c3ccccc3)c(=O)c3ccccc3n12`, the growth inhibition was -21.9%.

Regarding `O=P(O)(O)Oc1ccc(NCCO)cc1`, the growth inhibition is 7.55%.

In the case of `CC(C)c1ccccc1[S+]1OC(C)(C)c2ccccc21` (stereo not given), the growth inhibition is -1.5%.

Take `O=P(O)(O)c1ccc(-c2ccc(P(=O)(O)O)cc2)cc1`: the growth inhibition is 2.3%.

Turning to `NC(=O)NC(=S)NC(=O)c1ccccc1`, the growth inhibition is -28.8%.

As to `CC(C)C1=CC(=Nc2ccc(N(C)C)cc2)C=CC1=O`, the growth inhibition is 18%.

Consider `OCc1ccc(O)c(CO)n1`, for which the growth inhibition was -20.6%.

For the compound `N#CCCC(CC#N)S(=O)(=O)O` (stereo not given), the growth inhibition was 15.7%.

Regarding `OCC1COc2cc(Cl)c(Cl)cc2O1` (stereo not given), the growth inhibition is 36.9%.

On to `O=C1OC2c3ccccc3C3CC(=O)C2C13` (stereo not given), for which the growth inhibition is 1.25%.

Turning to `Nc1ccc(/C=C\C(=O)c2ccccc2)cc1`, the growth inhibition is 4.25%.

For the compound `c1ccc(C2Nc3ccccc3C3OCCCC23)cc1` (stereo not given), the growth inhibition is -20.6%.

In the case of `CN(C)c1nc(N(C)C)n2c(-c3ccccc3[N+](=O)[O-])nnc2n1`, the growth inhibition is 13.3%.

For the compound `COc1ccc(OC)c(NC(=O)c2ccccc2Cl)c1`, the growth inhibition was 48.2%.

`CCOC(CCCl)c1ccc(C)cc1` (stereo not given): the growth inhibition is -33.6%.

Regarding `N#CC/C(C#N)=C/OC(=O)c1ccc(Cl)cc1`, the growth inhibition was -17.9%.

For `CC(=O)Nc1ccccc1Sc1ccccc1`, the growth inhibition is 4.6%.

Regarding `C(=C\c1nc2ccccc2nc1/C=C/c1ccccc1)/c1ccccc1`, the growth inhibition was 2.7%.

Regarding `O=C(O)c1ccccc1[N+](=O)[O-]`, the growth inhibition was -4.3%.

As to `Cc1ccc(C)c2nc3c(C)ccc(C)c3cc12`, the growth inhibition is -0.45%.

As to `CC(=O)N1CN=C2Sc3ccccc3N2C1`, the growth inhibition was 13.2%.

Regarding `O=c1[nH]cnc2c1sc(=S)n2-c1ccccc1`, the growth inhibition is -12.3%.

With `Cc1ccc(N)c(C(=O)Nc2ccc(Br)cc2)c1`, the growth inhibition is -17.6%.

As for `CC(C)C1=CC2=C(C(=O)C1=O)C13CCCC(C)(C)C1CC2OC3=O` (stereo not given), the growth inhibition is -2.6%.

Turning to `CC(C)(C)OC(=O)N/N=C\c1ccnc2ccccc12`, the growth inhibition is -6.5%.

The next experiment in a line: NCI Yeast Anticancer Drug Screen. Data for the mlh1 rad18 strain (AID 175). The following applies: S. cerevisiae mlh1 rad18 strain growth inhibition; at 50.0 µM; stronger effect = higher value. The method, boiled down:
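Vehicle-treated cultures served as the reference for growth inhibition in a yeast strain carrying DNA damage repair alterations exposed to each compound.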
Consider `CCc1nc(N)nc(N)c1-c1ccc(NCCN)c(N)c1`, for which the growth inhibition was 8.5%.

Consider `Cc1cc[n+](C2=C([O-])C3=C(C(=O)C2=O)C2c4ccccc4C3c3ccccc32)c(C)c1`, for which the growth inhibition was 97.5% (active).

In the case of `CC(=O)Oc1ccc2c(c1)Cc1cc([N+](=O)[O-])ccc1-2`, the growth inhibition is 20.6%.

For `O=C(CBr)c1c2c(cc3c1CCCC3)CCCC2`, the growth inhibition was -16.6%.

Take `CCCCc1c(C#N)c(=O)n2c(N)c(C#N)cnc2c1SC`: the growth inhibition is 25.8%.

Turning to `CC(Cc1ccccc1)Nc1ccccc1` (stereo not given), the growth inhibition was 62.4%.

With `COc1c(-c2cccs2)oc2c(CC(=O)O)cccc2c1=O`, the growth inhibition was -26%.

With `CCN(CC)CCNc1ccc2ncn3c4ccccc4c(=O)c1c23`, the growth inhibition is 42.9%.

In the case of `O=C(SCSC(=O)c1ccccc1)c1ccccc1`, the growth inhibition is 2%.

Consider `CCNc1ccc(N=Nc2ccc(-c3ccc(N=Nc4ccc(NCC)c5ccccc45)c(OC)c3)cc2OC)c2ccccc12`, for which the growth inhibition was 36%.

Regarding `COc1cc(C(C)O)c[n+](CCc2c[nH]c3ccccc23)c1` (stereo not given), the growth inhibition is -36.5%.

For `N/N=C1/C(=O)N(c2ccc(S(N)(=O)=O)cc2)C(=O)C1C(=O)Nc1ccc(S(N)(=O)=O)cc1` (stereo not given), the growth inhibition was 12.1%.

Take `Cc1nc2cc(Nc3ccccc3C(=O)O)ccc2s1`: the growth inhibition was -25.9%.

Regarding `N#CCCCCCCl`, the growth inhibition is 14.8%.

With `CCCCCCCC[N+](C)(C)CC#CC[N+](C)(C)CCCCCCCC`, the growth inhibition is 44.1%.

As for `CCOC(=O)Cc1nnc2n(-c3ccccc3)c(=O)c3ccccc3n12`, the growth inhibition was -74.2%.

On to `O=P(O)(O)Oc1ccc(NCCO)cc1`, for which the growth inhibition is -13.9%.

For `CC(C)c1ccccc1[S+]1OC(C)(C)c2ccccc21` (stereo not given), the growth inhibition was -38.7%.

Turning to `O=P(O)(O)c1ccc(-c2ccc(P(=O)(O)O)cc2)cc1`, the growth inhibition was -1.75%.

In the case of `NC(=O)NC(=S)NC(=O)c1ccccc1`, the growth inhibition was -7%.

For the compound `CC(C)C1=CC(=Nc2ccc(N(C)C)cc2)C=CC1=O`, the growth inhibition was -13.1%.

For `OCc1ccc(O)c(CO)n1`, the growth inhibition is 7.55%.

Turning to `N#CCCC(CC#N)S(=O)(=O)O` (stereo not given), the growth inhibition is -13.1%.

Consider `OCC1COc2cc(Cl)c(Cl)cc2O1` (stereo not given), for which the growth inhibition is 50.2%.

As for `O=C1OC2c3ccccc3C3CC(=O)C2C13` (stereo not given), the growth inhibition was 7.65%.

`Nc1ccc(/C=C\C(=O)c2ccccc2)cc1`: the growth inhibition is 17.4%.

Regarding `c1ccc(C2Nc3ccccc3C3OCCCC23)cc1` (stereo not given), the growth inhibition was 1.7%.

`CN(C)c1nc(N(C)C)n2c(-c3ccccc3[N+](=O)[O-])nnc2n1`: the growth inhibition was 33.4%.

For the compound `COc1ccc(OC)c(NC(=O)c2ccccc2Cl)c1`, the growth inhibition is -16.8%.

As to `CCOC(CCCl)c1ccc(C)cc1` (stereo not given), the growth inhibition is -20.5%.

Regarding `N#CC/C(C#N)=C/OC(=O)c1ccc(Cl)cc1`, the growth inhibition is -7.15%.

As to `CC(=O)Nc1ccccc1Sc1ccccc1`, the growth inhibition was -20.9%.

`C(=C\c1nc2ccccc2nc1/C=C/c1ccccc1)/c1ccccc1`: the growth inhibition is 9.45%.

Turning to `O=C(O)c1ccccc1[N+](=O)[O-]`, the growth inhibition is 10.8%.

For the compound `Cc1ccc(C)c2nc3c(C)ccc(C)c3cc12`, the growth inhibition is 14.3%.

For `CC(=O)N1CN=C2Sc3ccccc3N2C1`, the growth inhibition is 18.5%.

For `O=c1[nH]cnc2c1sc(=S)n2-c1ccccc1`, the growth inhibition is -2.4%.

In the case of `Cc1ccc(N)c(C(=O)Nc2ccc(Br)cc2)c1`, the growth inhibition is -16.6%.

As to `CC(C)C1=CC2=C(C(=O)C1=O)C13CCCC(C)(C)C1CC2OC3=O` (stereo not given), the growth inhibition was 85.5% (active).

In the case of `CC(C)(C)OC(=O)N/N=C\c1ccnc2ccccc12`, the growth inhibition was -1.95%.
